Experimental findings from PubChem BioAssay (NCATS) are described below.

Experiment [1] is described as follows: qHTS of pediatric cancer cell lines to identify multiple opportunities for drug repurposing: Primary screen for SK-N-SH cells (AID 1347098). Note: nearly all actives have a fitted effect of over 65% in size. Note: potency is the fitted concentration of half-maximal effect. The procedure, abridged:
(§1)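 Cells (500-1,000/well) rested 5 h, then received compounds for 48 h; metabolically active cells were measured by CellTiter-Glo luminescence. Final concentrations spanned up to 46 µM (MIPE, 11-point) or 0.59 nM-46 µM (NPC, 8-point) in primary screens, 11-point in follow-ups.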
(In qHTS, concentration-response curves come from the screen itself.)

A short description of experiment [2]: qHTS of pediatric cancer cell lines to identify multiple opportunities for drug repurposing: Primary screen for NB1643 cells (AID 1347099). Note: nearly all actives have a fitted effect of over 50% in size. Note: potency is the fitted concentration of half-maximal effect. Summed up:
(§2)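 Quantitative HTS format: each compound titrated (MIPE 11 points from 0.78 nM, NPC 8 points from 0.59 nM) onto cells plated 5 hours earlier. After 48 h at 37 degrees C, CellTiter-Glo luminescence was recorded.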

Experiment [3] in a line: qHTS of pediatric cancer cell lines to identify multiple opportunities for drug repurposing: Primary screen for LAN-5 cells (AID 1347100). Note: potency is the fitted concentration of half-maximal effect. Summed up:
(§3)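 Viability after 48 h compound treatment at 37C, 500-1,000 cells/well, read as ATP luminescence with CellTiter-Glo. Primary screens used 11-point (MIPE, 0.78 nM-46 µM) or 8-point (NPC, 0.59 nM-46 µM) final concentrations; follow-up screens used 11-point dilutions.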

A short description of experiment [4]: qHTS of pediatric cancer cell lines to identify multiple opportunities for drug repurposing: Primary screen for BT-12 cells (AID 1347101). Note: nearly all actives have a fitted effect of over 25% in size. The procedure, abridged:
as §1

Experiment [5] is described as follows: qHTS of pediatric cancer cell lines to identify multiple opportunities for drug repurposing: Primary screen for Rh18 cells (AID 1347102). Note: nearly all actives have a fitted effect of over 65% in size. Summed up:
as §3

Experiment [6] can be described thus: qHTS of pediatric cancer cell lines to identify multiple opportunities for drug repurposing: Primary screen for OHS-50 cells (AID 1347103). Note: nearly all actives have a fitted effect of over 40% in size. Note: potency is the fitted concentration of half-maximal effect. The procedure, abridged: as §1
Experiment [7] can be described thus: qHTS of pediatric cancer cell lines to identify multiple opportunities for drug repurposing: Primary screen for RD cells (AID 1347104). Note: nearly all actives have a fitted effect of over 55% in size. Summed up: as §2
The nature of experiment [8]: qHTS of pediatric cancer cell lines to identify multiple opportunities for drug repurposing: Primary screen for control Hh wild type fibroblast cells (AID 1347106).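 Note: series mostly up to about 46 µM; a drop in luminescence marks cytotoxicity and a rise apparent proliferation; nearly all actives have a fitted effect of over 55% in size.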 Summed up:
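Cells (500-1,000/well) in growth media were settled 5 h at 37 degrees C, then given compounds for 48 h. Viability was read as CellTiter-Glo luminescence. Primary runs used MIPE at 11 points (0.78 nM-46 µM) and NPC at 8 points (0.59 nM-46 µM); follow-ups used 11 points.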

A short description of experiment [9]: qHTS of pediatric cancer cell lines to identify multiple opportunities for drug repurposing: Primary screen for Rh30 cells (AID 1347107). Note: series mostly up to about 46 µM; nearly all actives have a fitted effect of over 75% in size. The procedure, abridged:
as §3

The nature of experiment [10]: qHTS of pediatric cancer cell lines to identify multiple opportunities for drug repurposing: Primary screen for MG 63 (6-TG R) cells (AID 1347105). Note: nearly all actives have a fitted effect of over 50% in size. Summed up: as §2

Inconclusive results are not listed. Calls of active or inactive are those of the source. Calls come from the whole dose curve; as a rule, active = well fitted curve in the direction sought with a large enough effect; inconclusive = small, poorly fitted or top-dose-only effect, or another doubt; inactive = no such curve, though single readings can be large; an effect the other way counts as inactive or inconclusive.

For `COc1ccc2c(C(=O)c3ccc(Cl)cc3)c(C)n(CC(=O)O)c2c1`, the Potency result in experiment [1], in experiment [2], in experiment [3], in experiment [4], in experiment [5] and in experiment [6] was “inactive” in each case. In addition, the Potency result in experiment [7], in [8] and in experiment [9] was “inactive” in each case.
Turning to `CCC1(CC)C(=O)NC(=O)NC1=O`, the Potency result in experiment [1], in experiment [2], in experiment [3], in [4], in experiment [5] and in experiment [6] was “inactive” each time. In addition, the Potency entry in experiment [7], in [10] and in experiment [9] was “inactive” throughout.
For `CCN1CCCC1CNC(=O)C(O)(c1ccccc1)c1ccccc1` (configuration not stated), the Potency entry in experiment [1], in experiment [2], in experiment [3], in [4], in experiment [5] and in experiment [6] was “inactive” throughout. Moreover, the Potency result in experiment [7], in experiment [10], in experiment [8] and in [9] was “inactive” throughout.
Regarding `CC(Cc1ccc2c(c1)OCO2)NO` (configuration not stated), the Potency entry in experiment [1], in experiment [2], in experiment [3], in experiment [4], in [5] and in experiment [6] was “inactive” in each case. Further, the Potency entry in experiment [7], in experiment [10] and in [8] was “inactive” throughout.
In the case of `CCNc1nc(Cl)nc(NCC)n1`, the Potency entry in experiment [1], in [2], in [3], in experiment [4], in experiment [5] and in [6] was “inactive” each time. For the same molecule, the Potency entry in [7], in experiment [10], in [8] and in experiment [9] was “inactive” in each case.
In the case of `CNC(=O)Oc1cccc2ccccc12`, the Potency entry in [1], in experiment [2], in [3], in experiment [4], in [5] and in [6] was “inactive” throughout. Moreover, the Potency entry in [7], in [10] and in [8] was “inactive” in each case.
On to `CCCCCCCCC(=O)NCc1ccc(O)c(OC)c1`, for which the Potency in experiment [1] is 1.4 nM (active); in [2], 1 nM (active); in [3], 1 nM (active); in [6] it was 1 nM (active). Moreover, the Potency entry in experiment [4], in experiment [5], in experiment [7], in experiment [8] and in experiment [9] was “inactive” throughout.
Regarding `C[C@]12CC[C@H]3[C@@H](CCC4=CC(=O)CC[C@@]43C)[C@@H]1CC[C@@H]2C(=O)O`, the Potency result in [1], in experiment [2], in experiment [3], in experiment [4], in [5] and in [6] was “inactive” throughout. Further, the Potency result in experiment [7], in experiment [10] and in experiment [8] was “inactive” throughout.
Take `COc1ccc(CN2CCNCC2)c(OC)c1OC`: the Potency result in experiment [1], in [2], in experiment [3], in experiment [4], in [5] and in [6] was “inactive” in each case. Moreover, the Potency result in [7], in experiment [8] and in experiment [9] was “inactive” throughout.
Take `Nc1ccccc1C(=O)OCC(O)CO` (configuration not stated): the Potency entry in experiment [1], in [2], in experiment [3], in [4], in experiment [5] and in experiment [6] was “inactive” in each case. Further, the Potency entry in [7] and in [8] was “inactive” each time.
In the case of `Sc1ccccc1Cl`, the Potency result in [1], in experiment [2], in experiment [3], in experiment [4], in [5] and in experiment [6] was “inactive” throughout. For the same molecule, the Potency result in experiment [7], in experiment [10], in experiment [8] and in [9] was “inactive” in each case.
On to `NC(=O)CN1CCCC1=O`, for which the Potency entry in experiment [1], in experiment [2], in [3], in [4], in experiment [5] and in experiment [6] was “inactive” each time. Also, the Potency result in experiment [7] and in experiment [8] was “inactive” each time.
As to `COc1ccc(OC)c(CC(C)N)c1` (configuration not stated), the Potency result in experiment [1], in experiment [2], in experiment [3], in [4], in [5] and in experiment [6] was “inactive” in each case. Besides, the Potency result in [7], in [10], in [8] and in experiment [9] was “inactive” in each case.
Take `CCCCC1C(=O)NC(=O)N(C2CCCCC2)C1=O` (configuration not stated): the Potency result in [1], in [2], in experiment [3], in experiment [4], in experiment [5] and in experiment [6] was “inactive” in each case. Besides, the Potency entry in experiment [7], in [10], in experiment [8] and in experiment [9] was “inactive” each time.
As to `C[N+](C)(C)CCOC(=O)C(O)(c1ccccc1)c1ccccc1`, the Potency result in experiment [1], in [2], in experiment [3], in experiment [4], in [5] and in [6] was “inactive” each time. Also, the Potency result in [7] and in experiment [9] was “inactive” in each case.
In the case of `CCCC(C)C1(CC)C(=O)N=C(S)NC1=O` (configuration not stated), the Potency entry in [1], in [2], in experiment [3], in [4], in [5] and in experiment [6] was “inactive” in each case. Further, the Potency result in experiment [7], in experiment [10] and in experiment [8] was “inactive” throughout.
For `NC(=O)OCCCc1ccccc1`, the Potency result in experiment [1], in experiment [2], in experiment [3], in experiment [4], in [5] and in experiment [6] was “inactive” each time. In addition, the Potency result in experiment [7], in experiment [10], in experiment [8] and in experiment [9] was “inactive” each time.
Consider `C1CN2CCC1CC2`, for which the Potency entry in [1], in experiment [2], in experiment [3], in experiment [4], in experiment [5] and in [6] was “inactive” throughout. Besides, the Potency entry in experiment [7], in experiment [10] and in experiment [9] was “inactive” each time.
Take `COC(=O)C1=CCCN(C)C1`: the Potency entry in [1], in [2], in experiment [3], in experiment [4], in [5] and in [6] was “inactive” in each case. For the same molecule, the Potency result in [7], in experiment [10], in experiment [8] and in [9] was “inactive” each time.
Turning to `C[C@]12CC[C@H]3[C@@H](CC=C4C[C@@H](O)CC[C@@]43C)[C@@H]1CC[C@@H]2O`, the Potency result in [1], in experiment [2], in experiment [3], in experiment [4], in experiment [5] and in [6] was “inactive” each time. In addition, the Potency entry in experiment [7] is “inactive”.
As for `CN1C(=O)CN=C(c2ccccc2)c2cc([N+](=O)[O-])ccc21`, the Potency result in experiment [1], in experiment [2], in experiment [3], in experiment [4], in experiment [5] and in experiment [6] was “inactive” throughout. For the same molecule, the Potency entry in [7], in experiment [10], in experiment [8] and in [9] was “inactive” in each case.
Take `COc1cc(N)c(Cl)cc1C(=O)NC1CN2CCC1CC2` (configuration not stated): the Potency result in experiment [1], in experiment [2], in [3], in [4], in experiment [5] and in [6] was “inactive” in each case. The Potency entry in experiment [7] and in [8] was “inactive” each time.
On to `C[N+]1(CCC(C(N)=O)(c2ccccc2)c2ccccc2)CCCCC1`, for which the Potency entry in experiment [1], in experiment [2], in experiment [3], in [4], in experiment [5] and in [6] was “inactive” in each case. Moreover, the Potency result in experiment [7], in [10], in experiment [8] and in experiment [9] was “inactive” throughout.
Turning to `C=CCN1CC[C@]23CCCC[C@H]2[C@H]1Cc1ccc(O)cc13`, the Potency entry in [1], in experiment [2], in experiment [3], in experiment [4], in [5] and in experiment [6] was “inactive” each time. Moreover, the Potency result in [7] is “inactive”.
